Assay outcomes (PubChem BioAssay)
PPARg SRC-1 ag: promotes SRC-1 coactivator recruitment by human PPARgamma; P37231; PPARgamma-SRC-1 coactivator recruitment biochemical assay; activation, % at 8 µM; 0.41% of 200,000 active; AID 631; in the data active = activation above about 19%;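 also: 0% = DMSO and 100% = reference agonist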
SRC1 TRFRET art: flags TR-FRET format artefacts in PPARgamma SRC-1 recruitment agonist screen | TR-FRET detection artefact counter-screen, emission ratio; active compounds read high | 0.34% of 99,000 active | AID 1051 | TR-FRET ratio at 8 µM; in the data active = TR-FRET ratio above about 2300
PPARg SRC3 recr: agonists of human PPARgamma SRC-3 coactivator recruitment; biochemical PPARgamma/SRC-3 coactivator recruitment assay; activation, % at 8 µM; 0.26% of 200,000 active; AID 731; in the data active = activation above about 23%;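 also: 0% = DMSO and 100% = reference agonist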
PPARg SRC2 recr: agonists of SRC-2 recruitment by human PPARgamma; P37231; PPARgamma LBD-SRC-2 recruitment, biochemical; activation, % at 8 µM; 0.34% of 200,000 active; in the data active = activation above about 22%;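 also: 0% = vehicle and 100% = reference agonist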
SRC3 TRFRET art: flags TR-FRET format artefacts in PPARgamma SRC-3 recruitment agonist screen; TR-FRET artefact counter-screen, PPARgamma/SRC-3 format; active compounds read high; TR-FRET ratio at 8 µM; 0.39% of 99,000 active; AID 1048
TR-FRET SRC-2 ct: flags TR-FRET format artefacts in PPARgamma SRC-2 recruitment agonist screen. TR-FRET artefact counter-screen; active compounds read high. TR-FRET ratio at 8 µM. 0.4% of 200,000 active. AID 1049
PPARg SRC2 ag: human PPARgamma SRC-2 recruitment agonism, confirmation; 52% of 790 active; activation, % at 8 µM; shares compounds with PPARg SRC3 recr; biochemical SRC-2 recruitment by PPARgamma; in the data active = activation above about 22%;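 also: 0% = vehicle alone and 100% = reference agonist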
PPARg SRC1 ag: confirmation of agonists of SRC-1 recruitment by human PPARgamma. activation, % at 8 µM. PPARgamma–SRC-1 coactivator recruitment biochemical assay. AID 1300. shares compounds with PPARg SRC3 recr. 43% of 790 active; in the data active = activation above about 20%;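 also: 0% = vehicle wells and 100% = reference agonist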
PPARg SRC3 conf: human PPARgamma SRC-3 recruitment agonism, confirmation; biochemical PPARgamma-SRC-3 coactivator recruitment, agonist mode; activation, % at 8 µM; shares compounds with PPARg SRC3 recr; AID 1301; 29% of 790 active; in the data active = activation above about 24%;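 also: 0% = vehicle wells and 100% = reference agonist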
Target sequence (P37231 whole entry, looked up): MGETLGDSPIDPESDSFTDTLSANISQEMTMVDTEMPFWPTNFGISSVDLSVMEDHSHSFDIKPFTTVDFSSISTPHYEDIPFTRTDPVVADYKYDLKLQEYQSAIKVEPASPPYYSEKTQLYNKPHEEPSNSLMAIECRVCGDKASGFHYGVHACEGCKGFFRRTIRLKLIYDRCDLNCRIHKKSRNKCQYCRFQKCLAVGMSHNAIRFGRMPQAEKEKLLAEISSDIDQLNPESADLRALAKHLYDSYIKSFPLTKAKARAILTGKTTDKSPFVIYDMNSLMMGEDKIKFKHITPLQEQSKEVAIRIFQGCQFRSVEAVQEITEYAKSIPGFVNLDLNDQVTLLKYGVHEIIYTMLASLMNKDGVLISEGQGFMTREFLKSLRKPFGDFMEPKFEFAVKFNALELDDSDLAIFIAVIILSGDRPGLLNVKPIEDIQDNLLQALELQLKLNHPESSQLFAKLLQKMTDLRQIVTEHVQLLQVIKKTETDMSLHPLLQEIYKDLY
Target sequence (Q9Y6Q9 whole entry, looked up): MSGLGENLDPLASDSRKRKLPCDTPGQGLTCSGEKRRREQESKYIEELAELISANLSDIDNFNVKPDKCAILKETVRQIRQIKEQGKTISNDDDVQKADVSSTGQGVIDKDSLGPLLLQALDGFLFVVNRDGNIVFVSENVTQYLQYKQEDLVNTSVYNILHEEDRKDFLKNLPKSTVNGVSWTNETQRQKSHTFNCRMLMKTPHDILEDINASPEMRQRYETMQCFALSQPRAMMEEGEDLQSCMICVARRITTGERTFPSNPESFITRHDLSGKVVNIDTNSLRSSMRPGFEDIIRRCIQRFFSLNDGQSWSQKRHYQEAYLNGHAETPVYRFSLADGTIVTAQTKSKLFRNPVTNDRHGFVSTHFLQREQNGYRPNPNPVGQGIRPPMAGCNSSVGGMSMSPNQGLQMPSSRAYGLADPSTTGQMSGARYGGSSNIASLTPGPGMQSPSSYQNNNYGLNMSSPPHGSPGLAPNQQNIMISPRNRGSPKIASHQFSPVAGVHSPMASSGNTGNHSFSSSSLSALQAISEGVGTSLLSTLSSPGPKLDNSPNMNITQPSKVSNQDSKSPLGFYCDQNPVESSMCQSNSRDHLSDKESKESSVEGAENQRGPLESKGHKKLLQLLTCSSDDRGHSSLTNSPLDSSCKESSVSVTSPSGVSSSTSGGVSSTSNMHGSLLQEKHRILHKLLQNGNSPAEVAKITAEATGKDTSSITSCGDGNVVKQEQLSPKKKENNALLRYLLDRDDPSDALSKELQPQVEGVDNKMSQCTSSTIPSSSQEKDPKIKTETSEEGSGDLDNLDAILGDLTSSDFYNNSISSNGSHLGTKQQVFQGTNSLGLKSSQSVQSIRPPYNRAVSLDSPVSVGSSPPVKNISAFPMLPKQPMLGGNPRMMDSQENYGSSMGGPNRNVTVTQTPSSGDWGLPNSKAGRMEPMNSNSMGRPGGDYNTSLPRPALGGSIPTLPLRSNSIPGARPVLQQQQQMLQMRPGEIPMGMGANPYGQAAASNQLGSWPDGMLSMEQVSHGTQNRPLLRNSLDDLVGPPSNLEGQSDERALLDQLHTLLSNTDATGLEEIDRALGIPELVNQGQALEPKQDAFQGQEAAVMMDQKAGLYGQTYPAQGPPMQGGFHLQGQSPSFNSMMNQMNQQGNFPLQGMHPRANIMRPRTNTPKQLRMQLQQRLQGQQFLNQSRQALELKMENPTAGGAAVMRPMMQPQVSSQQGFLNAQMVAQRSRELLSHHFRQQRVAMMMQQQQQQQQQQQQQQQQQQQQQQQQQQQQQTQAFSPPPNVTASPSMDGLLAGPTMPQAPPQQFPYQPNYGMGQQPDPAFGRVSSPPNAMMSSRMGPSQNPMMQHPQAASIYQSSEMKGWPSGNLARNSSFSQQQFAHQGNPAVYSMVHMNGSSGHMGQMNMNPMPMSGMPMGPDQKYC
* hit, by the source's call; . = no result given. Rows were chosen to be rich in hits. Some 0.9% of all compounds tested hit in one or more screens of this group. Rule as the data show it, unless noted: active = TR-FRET ratio above about 2000; inactive = the rest.

SMILES	PPARg SRC-1 ag	SRC1 TRFRET art	PPARg SRC3 recr	PPARg SRC2 recr	SRC3 TRFRET art	TR-FRET SRC-2 ct	PPARg SRC2 ag	PPARg SRC1 ag	PPARg SRC3 conf
CC(=O)NC1C(OCc2ccccc2)OC2COC(C)(C)OC2C1O (configuration not stated)	-7	1561	-3	-12	1344	1589	.	.	.
Cc1cccc(NC(=O)c2csnn2)n1	3	1884	2	7	1478	1546	.	.	.
CCN(CC)c1ccc(/C=C2/C(=O)ON=C2C)cc1	18	2156	26*	11	1737	1519	15	11	14
Cc1ccc(S(=O)(=O)N2CCCC(C(=O)Nc3ccc(C(=O)O)cc3)C2)cc1Cl (configuration not stated)	0	1652	1	6	1549	1481	.	.	.
CC1(C)CSC(=NCc2ccccc2)N1C(=O)c1cccc([N+](=O)[O-])c1	-6	1536	3	-10	1384	1453	.	.	.
COc1ccc(S(=O)(=O)NCc2ccc(C(=O)NCc3cccnc3)cc2)cc1	6	1753	-3	2	1540	1668	.	.	.
Cn1c(=O)cc(SCC(=O)NCCCN2CCN(c3ccc(F)cc3)CC2)c2ccccc21	97*	.	134*	95*	.	4545*	51*	34*	36*
O=C(Nc1ccc(F)cc1F)c1csc(-c2ccncc2)n1	4	1880	4	2	1707	1625	.	.	.
O=C(CCSc1nnc2ccc3ccccc3n12)Nc1ccc(F)cc1	10	.	33*	17	.	1920	29*	24*	19
NC(=O)c1cccc2c(=O)oc3ccccc3c12	11	.	8	9	.	1531	.	.	.
O=c1[nH]c(S)nc2sc3c(c12)CCCC3	23*	2564*	13	29*	2183*	2002*	17	11	12
Cc1ccc2nc(SCC(=O)N3c4ccccc4CC3C)c(C)cc2c1 (configuration not stated)	-8	.	13	7	.	1722	.	.	.
CC(C)(C)C1CCc2c(C(=O)NNC(=O)CCCC(=O)O)csc2C1 (configuration not stated)	0	1555	-2	3	1705	1334	.	.	.
CS(=O)(=O)c1nc(-c2ccccc2)cc(-c2ccccc2)c1C#N	6	.	-2	-2	.	1773	.	.	.
CCOC(=O)/C(C#N)=C\C=C1C=CN(C)C=C1	24*	.	21	32*	.	1925	15	9	9
O=[N+]([O-])c1ccc(N2CCN(S(=O)(=O)c3ccc4ccccc4c3)CC2)cc1NCC1CCCO1 (configuration not stated)	0	1586	-3	4	1372	1486	.	.	.
Cc1ccc(C(=O)C2=C(O)C(=O)N(c3ncccn3)C2c2ccc(Cl)cc2)o1 (configuration not stated)	28*	.	43*	38*	.	2243*	28*	21*	22
Cc1ccc(CN2CCN(Cc3ccc4cc(F)ccc4n3)CC2CCO)o1 (configuration not stated)	-3	1425	-2	-2	1470	1527	.	.	.
CCn1c2c(c3cc(Br)ccc31)CCC/C2=N\O	34*	.	61*	39*	.	2351*	45*	30*	29*
CCN1CCCC1CNC(=O)CSc1cc(=O)n(C)c2cc(Cl)ccc12 (configuration not stated)	50*	.	57*	52*	.	2477*	39*	28*	27*
Cc1cccc(NC(=O)CNC(=O)COc2ccc(-c3ccc(C#N)cc3)cc2)c1C	27*	2605*	8	12	1717	1521	8	8	5
CC(=O)Nc1ccc(S(=O)(=O)NNC(=O)c2cccc(Cl)c2)cc1	7	1731	3	14	1718	1624	.	.	.
CC(C)C(OC(=O)c1cc2occc2n1C)C(=O)NCc1ccc2c(c1)OCO2 (configuration not stated)	33*	1700	31*	13	1951	1600	11	21*	20
O=[N+]([O-])c1cc(Cc2ccccc2)cc(C=Nc2ccc(N3CCOCC3)cc2)c1O	51*	3128*	39*	65*	2652*	2504*	22	17	17
CCCCC(CC)C(=O)Nc1ccc(C)c(O)c1 (configuration not stated)	0	1820	-3	-1	1674	1618	.	.	.
SMILES	PPARg SRC-1 ag	SRC1 TRFRET art	PPARg SRC3 recr	PPARg SRC2 recr	SRC3 TRFRET art	TR-FRET SRC-2 ct	PPARg SRC2 ag	PPARg SRC1 ag	PPARg SRC3 conf
CCSc1nc2c(c(=O)[nH]c(=O)n2C)n1C	8	.	4	15	.	1656	.	.	.
COc1ccccc1-c1n[nH]c(=S)n1-c1ccccc1	62*	.	84*	63*	.	2941*	57*	39*	39*
O=C(CCC(=O)c1ccc(F)cc1)Nc1cccc(S(=O)(=O)Nc2cccc(Cl)c2)c1	-1	1673	0	1	1591	1720	.	.	.
COc1ccccc1NC(=O)CN(Cc1ccco1)C(=O)c1cc2ccccc2o1	6	1508	8	1	1799	1625	.	.	.
CCN(CC)C(=O)c1sc2[nH]c(=S)n(-c3ccccc3)c(=O)c2c1C	13	.	9	27*	.	1795	10	7	8
COC(=O)c1cc(Cl)c(NC(=O)c2cc3ccccc3o2)cc1OC	97*	.	105*	50*	.	3198*	59*	53*	40*
Cc1cc(C(=O)OCC(=O)c2ccc(Br)s2)c(C)o1	20*	.	31*	8	.	1872	41*	30*	30*
O=C(COc1ccccc1-c1ccccc1)NCc1ccco1	54*	4796*	-5	3	1556	1456	.	.	.
Nc1ccc(O)c2c1C(=O)c1ccccc1C2=O	24*	2546*	21	32*	2307*	2073*	17	11	10
O=C(O)CC(c1cccc([N+](=O)[O-])c1)N1Cc2ccccc2C1=O (configuration not stated)	12	1977	5	8	1682	1754	.	.	.
COc1ccc(-c2nn(CC(=O)Nc3ccc(Cl)c(Cl)c3)c(=O)c3ccccc23)cc1	19*	.	22	-3	.	2357*	11	13	8
CN(CCCC(=O)NC1CC(C)(C)NC(C)(C)C1)S(=O)(=O)c1ccc([N+](=O)[O-])cc1	6	1868	-3	15	1657	1564	.	.	.
Cc1cccc(Nc2nn3c(=O)c4ccccc4nc3s2)c1	31*	.	37*	2	.	1736	27*	17	15
CC(=O)N=c1sc2nc3ccccc3nc2n1N(C(C)=O)C(C)=O	15	2476*	15	26*	1815	1906	44*	31*	29*
CCNc1nc(Oc2ccc(F)cc2)cc(C(F)(F)F)n1	-3	1898	4	4	1498	1629	.	.	.
Nc1c(C(=O)c2ccccc2O)cnn1-c1ccc(S(=O)(=O)N2CCOCC2)cc1[N+](=O)[O-]	7	2144	8	0	1742	1497	.	.	.
